Results: the supplement of paper PMC11732987, “Enantioselective OTUD7B fragment discovery through chemoproteomics screening and high-throughput optimisation” (Communications Chemistry, 2025)

Assays:
Test in all cases: log2 ratio of Biotin-Ahx-Ub-VS probe labelling (fragment/DMSO); higher = less target engagement (more negative = stronger competition), active = hit call of the paper (q ≤ 0.05, log2 ratio ≤ -1)
Details in all cases: compound concentration: 200 uM; treatment time: 3 h
[1] = molecular target: T1, USP42 (UniProt Q9H9J4)
T1 sequence (whole entry): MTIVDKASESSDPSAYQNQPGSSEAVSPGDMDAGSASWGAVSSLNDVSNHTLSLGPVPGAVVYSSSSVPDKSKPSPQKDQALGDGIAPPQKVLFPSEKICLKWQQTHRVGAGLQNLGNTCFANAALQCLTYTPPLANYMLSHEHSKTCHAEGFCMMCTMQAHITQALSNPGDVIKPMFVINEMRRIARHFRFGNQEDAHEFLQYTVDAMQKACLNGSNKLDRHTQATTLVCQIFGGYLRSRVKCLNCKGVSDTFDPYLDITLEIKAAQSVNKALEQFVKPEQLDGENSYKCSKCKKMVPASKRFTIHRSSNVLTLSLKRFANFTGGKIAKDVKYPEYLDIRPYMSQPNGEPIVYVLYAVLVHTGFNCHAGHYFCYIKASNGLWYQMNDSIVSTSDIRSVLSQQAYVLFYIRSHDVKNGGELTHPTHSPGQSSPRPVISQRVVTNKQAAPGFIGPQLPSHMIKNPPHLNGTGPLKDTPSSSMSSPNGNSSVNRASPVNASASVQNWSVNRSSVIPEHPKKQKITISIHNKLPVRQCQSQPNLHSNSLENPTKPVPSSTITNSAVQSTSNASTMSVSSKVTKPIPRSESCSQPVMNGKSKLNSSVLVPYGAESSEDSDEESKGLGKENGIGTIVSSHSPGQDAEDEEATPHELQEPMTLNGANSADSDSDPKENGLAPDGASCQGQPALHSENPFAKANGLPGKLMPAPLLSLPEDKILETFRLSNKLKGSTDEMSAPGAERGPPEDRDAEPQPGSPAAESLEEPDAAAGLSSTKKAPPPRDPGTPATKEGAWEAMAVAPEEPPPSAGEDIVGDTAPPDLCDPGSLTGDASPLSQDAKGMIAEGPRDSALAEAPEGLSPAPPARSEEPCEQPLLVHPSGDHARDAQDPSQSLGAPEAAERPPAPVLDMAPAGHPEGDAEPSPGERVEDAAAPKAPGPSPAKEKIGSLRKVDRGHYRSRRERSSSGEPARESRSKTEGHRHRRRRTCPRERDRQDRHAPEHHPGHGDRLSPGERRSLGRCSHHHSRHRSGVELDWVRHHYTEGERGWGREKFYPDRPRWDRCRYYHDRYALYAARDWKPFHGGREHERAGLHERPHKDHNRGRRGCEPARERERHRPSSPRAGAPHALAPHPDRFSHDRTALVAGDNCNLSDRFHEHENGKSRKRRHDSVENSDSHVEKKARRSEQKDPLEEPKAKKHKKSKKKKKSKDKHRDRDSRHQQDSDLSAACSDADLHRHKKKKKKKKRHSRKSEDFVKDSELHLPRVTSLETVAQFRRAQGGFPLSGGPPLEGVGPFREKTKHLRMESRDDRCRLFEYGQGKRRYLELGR
In short: (§1)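 HEK293T lysate (495 µg per sample, in Tris/CHAPS/IGEPAL buffer with protease inhibitors) was exposed in triplicate for 3 h to fragment at 200 µM or to vehicle, then to Biotin-Ahx-Ub-VS at 0.5 µM final for 1 h. Labelled DUBs were enriched on NeutrAvidin, digested with LysC and trypsin, and analysed by diaPASEF LC-MS/MS. Spectronaut label-free quantities were normalised to the global median, and values are average log2 ratios of fragment over vehicle from an unpaired t-test. Only proteins with ≥2 unique peptides were used.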

[2] = molecular target: USP46 (UniProt P62068)
USP46, sequence (P62068 whole entry): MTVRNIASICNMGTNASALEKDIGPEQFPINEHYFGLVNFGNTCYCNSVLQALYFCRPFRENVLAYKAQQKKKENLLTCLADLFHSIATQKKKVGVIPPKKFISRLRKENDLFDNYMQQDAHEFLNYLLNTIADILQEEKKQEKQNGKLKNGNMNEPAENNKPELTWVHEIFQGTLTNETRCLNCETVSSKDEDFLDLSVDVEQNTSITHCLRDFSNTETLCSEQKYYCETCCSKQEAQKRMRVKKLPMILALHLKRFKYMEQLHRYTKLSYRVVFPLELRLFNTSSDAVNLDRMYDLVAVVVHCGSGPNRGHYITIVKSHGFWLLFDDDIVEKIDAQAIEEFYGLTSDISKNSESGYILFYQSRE
In short: as §1

[3] = molecular target: T2, USP47 (UniProt Q96K76)
T2 sequence (whole entry): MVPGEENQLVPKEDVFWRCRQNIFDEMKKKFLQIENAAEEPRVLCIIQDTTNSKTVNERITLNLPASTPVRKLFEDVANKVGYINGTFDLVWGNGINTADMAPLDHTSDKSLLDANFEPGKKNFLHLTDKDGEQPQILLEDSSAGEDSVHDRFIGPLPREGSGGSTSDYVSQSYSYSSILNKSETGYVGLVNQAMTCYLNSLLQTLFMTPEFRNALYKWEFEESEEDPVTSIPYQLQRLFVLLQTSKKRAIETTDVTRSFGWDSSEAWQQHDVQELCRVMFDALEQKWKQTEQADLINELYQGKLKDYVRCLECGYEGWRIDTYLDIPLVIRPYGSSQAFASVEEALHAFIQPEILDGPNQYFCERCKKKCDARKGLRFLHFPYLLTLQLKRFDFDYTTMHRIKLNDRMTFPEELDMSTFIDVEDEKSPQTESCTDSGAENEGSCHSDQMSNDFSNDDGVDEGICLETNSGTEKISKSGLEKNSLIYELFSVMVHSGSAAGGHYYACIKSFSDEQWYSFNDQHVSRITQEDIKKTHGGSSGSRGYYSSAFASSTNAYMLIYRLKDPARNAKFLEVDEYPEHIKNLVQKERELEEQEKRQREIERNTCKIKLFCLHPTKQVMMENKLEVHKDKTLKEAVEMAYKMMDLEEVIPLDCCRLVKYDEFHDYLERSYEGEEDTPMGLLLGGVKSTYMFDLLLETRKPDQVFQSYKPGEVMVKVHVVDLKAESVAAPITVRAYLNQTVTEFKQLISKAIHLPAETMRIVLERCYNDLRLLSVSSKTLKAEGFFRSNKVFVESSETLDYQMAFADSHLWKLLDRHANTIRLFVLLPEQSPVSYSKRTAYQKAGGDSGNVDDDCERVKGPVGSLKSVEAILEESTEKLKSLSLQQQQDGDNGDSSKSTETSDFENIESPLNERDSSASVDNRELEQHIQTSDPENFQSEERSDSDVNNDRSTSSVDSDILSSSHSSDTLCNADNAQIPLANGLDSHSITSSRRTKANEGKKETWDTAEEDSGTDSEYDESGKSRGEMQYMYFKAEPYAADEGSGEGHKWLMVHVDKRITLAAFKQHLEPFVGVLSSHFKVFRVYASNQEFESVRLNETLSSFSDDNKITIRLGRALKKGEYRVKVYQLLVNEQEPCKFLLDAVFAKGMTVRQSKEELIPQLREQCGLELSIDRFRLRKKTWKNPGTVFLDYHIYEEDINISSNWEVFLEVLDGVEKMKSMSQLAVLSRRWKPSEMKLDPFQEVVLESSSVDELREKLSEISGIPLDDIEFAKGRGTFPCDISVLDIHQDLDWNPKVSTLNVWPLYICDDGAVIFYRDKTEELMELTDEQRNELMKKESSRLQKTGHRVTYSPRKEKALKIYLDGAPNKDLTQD
In short: as §1

[4] = molecular target: T3, USP48 (UniProt Q86UV5)
T3 sequence (whole entry): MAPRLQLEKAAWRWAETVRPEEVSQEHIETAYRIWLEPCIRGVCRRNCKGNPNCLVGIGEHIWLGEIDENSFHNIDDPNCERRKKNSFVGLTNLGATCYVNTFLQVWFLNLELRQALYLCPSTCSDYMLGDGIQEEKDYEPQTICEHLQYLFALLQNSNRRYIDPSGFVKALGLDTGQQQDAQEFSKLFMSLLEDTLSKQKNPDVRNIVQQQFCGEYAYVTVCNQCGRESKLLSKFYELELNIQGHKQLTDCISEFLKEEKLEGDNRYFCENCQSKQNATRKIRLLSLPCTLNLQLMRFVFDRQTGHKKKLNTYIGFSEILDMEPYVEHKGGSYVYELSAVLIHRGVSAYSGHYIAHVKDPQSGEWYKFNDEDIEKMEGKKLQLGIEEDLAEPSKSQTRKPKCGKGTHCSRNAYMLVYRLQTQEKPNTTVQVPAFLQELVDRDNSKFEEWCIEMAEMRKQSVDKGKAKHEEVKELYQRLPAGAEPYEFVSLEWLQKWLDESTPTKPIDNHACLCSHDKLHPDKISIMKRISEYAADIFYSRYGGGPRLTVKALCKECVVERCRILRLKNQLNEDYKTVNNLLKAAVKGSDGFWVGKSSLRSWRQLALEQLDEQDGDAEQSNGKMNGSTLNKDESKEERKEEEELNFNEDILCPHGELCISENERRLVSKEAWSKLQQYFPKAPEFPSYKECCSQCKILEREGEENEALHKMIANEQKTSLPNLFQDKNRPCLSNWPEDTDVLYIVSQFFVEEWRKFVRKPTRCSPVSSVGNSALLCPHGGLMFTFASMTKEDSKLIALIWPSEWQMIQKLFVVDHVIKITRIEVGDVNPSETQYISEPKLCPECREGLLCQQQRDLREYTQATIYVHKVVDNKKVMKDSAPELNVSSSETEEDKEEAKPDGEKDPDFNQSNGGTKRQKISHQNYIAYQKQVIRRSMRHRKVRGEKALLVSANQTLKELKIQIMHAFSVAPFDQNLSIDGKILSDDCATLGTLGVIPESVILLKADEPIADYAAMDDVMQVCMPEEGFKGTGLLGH
In short: as §1

[5] = molecular target: T4, USP5 (UniProt P45974)
T4 sequence (whole entry): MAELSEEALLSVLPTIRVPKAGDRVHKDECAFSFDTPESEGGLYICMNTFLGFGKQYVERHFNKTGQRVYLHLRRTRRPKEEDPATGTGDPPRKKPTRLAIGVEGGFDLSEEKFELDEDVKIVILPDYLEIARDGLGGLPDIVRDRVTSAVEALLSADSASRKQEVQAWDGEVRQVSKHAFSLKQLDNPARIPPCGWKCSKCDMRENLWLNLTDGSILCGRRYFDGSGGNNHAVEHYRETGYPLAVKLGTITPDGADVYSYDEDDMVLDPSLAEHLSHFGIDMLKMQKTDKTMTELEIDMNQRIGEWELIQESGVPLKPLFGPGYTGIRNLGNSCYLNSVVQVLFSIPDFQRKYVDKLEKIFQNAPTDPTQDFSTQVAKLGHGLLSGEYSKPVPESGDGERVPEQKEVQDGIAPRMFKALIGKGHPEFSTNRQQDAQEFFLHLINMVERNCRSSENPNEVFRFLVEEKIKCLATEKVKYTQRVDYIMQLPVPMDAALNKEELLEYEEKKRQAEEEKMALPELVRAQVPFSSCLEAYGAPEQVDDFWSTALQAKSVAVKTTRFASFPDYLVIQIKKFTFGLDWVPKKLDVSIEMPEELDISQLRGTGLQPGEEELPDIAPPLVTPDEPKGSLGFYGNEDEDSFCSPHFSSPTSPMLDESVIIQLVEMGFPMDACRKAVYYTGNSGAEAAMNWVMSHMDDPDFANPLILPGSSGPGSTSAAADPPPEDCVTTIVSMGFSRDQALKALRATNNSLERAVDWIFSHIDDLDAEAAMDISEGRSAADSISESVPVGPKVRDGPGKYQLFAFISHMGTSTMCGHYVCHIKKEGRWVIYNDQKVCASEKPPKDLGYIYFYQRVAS
In short: as §1

[6] = molecular target: USP54 (UniProt Q70EL1)
In short: as §1

[7] = molecular target: USP7 (UniProt Q93009)
USP7, sequence (Q93009 whole entry, looked up): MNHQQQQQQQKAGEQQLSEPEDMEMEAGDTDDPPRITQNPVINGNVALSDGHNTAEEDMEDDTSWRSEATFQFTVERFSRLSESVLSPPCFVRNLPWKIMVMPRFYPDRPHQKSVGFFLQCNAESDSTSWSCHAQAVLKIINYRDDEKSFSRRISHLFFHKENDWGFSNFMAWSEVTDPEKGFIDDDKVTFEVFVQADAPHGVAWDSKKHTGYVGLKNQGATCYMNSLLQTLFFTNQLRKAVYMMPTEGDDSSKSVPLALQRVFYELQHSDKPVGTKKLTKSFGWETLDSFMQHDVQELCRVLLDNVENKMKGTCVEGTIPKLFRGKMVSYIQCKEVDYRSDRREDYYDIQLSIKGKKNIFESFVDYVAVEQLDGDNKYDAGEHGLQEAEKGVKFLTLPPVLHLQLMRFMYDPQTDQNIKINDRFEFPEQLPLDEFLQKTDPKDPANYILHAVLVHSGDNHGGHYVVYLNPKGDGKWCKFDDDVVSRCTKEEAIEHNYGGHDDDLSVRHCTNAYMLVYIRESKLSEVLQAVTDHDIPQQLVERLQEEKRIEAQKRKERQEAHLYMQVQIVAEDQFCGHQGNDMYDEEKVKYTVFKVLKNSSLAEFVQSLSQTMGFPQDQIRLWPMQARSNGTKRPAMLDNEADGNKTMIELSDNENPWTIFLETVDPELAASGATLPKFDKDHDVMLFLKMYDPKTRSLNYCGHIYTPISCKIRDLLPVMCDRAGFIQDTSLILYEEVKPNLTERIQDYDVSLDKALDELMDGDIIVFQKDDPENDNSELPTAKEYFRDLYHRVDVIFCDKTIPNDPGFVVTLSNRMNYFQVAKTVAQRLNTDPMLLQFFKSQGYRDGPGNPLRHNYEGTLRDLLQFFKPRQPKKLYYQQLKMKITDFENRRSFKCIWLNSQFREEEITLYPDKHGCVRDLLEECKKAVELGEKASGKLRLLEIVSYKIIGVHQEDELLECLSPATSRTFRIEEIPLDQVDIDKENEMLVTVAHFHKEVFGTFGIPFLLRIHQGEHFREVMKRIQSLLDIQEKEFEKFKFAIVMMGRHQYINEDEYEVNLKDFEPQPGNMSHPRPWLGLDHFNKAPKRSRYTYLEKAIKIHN
In short: as §1

[8] = molecular target: T5, USP8 (UniProt P40818)
T5 sequence (whole entry): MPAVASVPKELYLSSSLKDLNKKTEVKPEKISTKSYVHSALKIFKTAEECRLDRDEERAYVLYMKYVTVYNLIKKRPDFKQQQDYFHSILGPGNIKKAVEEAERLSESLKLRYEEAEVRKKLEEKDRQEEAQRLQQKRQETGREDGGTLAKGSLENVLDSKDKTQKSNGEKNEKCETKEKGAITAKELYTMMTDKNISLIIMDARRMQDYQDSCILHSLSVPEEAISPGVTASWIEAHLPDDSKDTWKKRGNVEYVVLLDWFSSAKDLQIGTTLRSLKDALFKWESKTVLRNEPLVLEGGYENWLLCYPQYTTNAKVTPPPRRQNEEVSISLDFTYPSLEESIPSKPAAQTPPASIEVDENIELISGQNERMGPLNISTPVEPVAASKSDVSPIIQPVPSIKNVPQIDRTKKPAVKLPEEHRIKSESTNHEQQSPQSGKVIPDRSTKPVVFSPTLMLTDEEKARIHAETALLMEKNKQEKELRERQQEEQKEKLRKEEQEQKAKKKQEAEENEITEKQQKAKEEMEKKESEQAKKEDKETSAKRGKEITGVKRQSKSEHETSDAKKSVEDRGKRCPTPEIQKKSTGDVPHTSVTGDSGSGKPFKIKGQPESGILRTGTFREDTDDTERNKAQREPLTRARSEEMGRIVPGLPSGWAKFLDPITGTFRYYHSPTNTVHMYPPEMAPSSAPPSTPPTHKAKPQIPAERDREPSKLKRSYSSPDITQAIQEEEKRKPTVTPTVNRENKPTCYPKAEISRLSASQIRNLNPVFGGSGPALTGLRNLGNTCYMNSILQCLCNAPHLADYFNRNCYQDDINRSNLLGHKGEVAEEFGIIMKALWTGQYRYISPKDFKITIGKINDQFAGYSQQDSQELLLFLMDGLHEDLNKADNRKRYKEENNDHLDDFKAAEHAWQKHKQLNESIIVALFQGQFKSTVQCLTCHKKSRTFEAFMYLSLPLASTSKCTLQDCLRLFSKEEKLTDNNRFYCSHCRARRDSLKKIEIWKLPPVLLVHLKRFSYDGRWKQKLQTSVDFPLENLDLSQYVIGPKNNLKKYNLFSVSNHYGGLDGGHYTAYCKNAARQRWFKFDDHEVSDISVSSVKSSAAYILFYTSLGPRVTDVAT
In short: as §1

[9] = molecular target: USP9X (UniProt Q93008)
USP9X, sequence (Q93008 whole entry): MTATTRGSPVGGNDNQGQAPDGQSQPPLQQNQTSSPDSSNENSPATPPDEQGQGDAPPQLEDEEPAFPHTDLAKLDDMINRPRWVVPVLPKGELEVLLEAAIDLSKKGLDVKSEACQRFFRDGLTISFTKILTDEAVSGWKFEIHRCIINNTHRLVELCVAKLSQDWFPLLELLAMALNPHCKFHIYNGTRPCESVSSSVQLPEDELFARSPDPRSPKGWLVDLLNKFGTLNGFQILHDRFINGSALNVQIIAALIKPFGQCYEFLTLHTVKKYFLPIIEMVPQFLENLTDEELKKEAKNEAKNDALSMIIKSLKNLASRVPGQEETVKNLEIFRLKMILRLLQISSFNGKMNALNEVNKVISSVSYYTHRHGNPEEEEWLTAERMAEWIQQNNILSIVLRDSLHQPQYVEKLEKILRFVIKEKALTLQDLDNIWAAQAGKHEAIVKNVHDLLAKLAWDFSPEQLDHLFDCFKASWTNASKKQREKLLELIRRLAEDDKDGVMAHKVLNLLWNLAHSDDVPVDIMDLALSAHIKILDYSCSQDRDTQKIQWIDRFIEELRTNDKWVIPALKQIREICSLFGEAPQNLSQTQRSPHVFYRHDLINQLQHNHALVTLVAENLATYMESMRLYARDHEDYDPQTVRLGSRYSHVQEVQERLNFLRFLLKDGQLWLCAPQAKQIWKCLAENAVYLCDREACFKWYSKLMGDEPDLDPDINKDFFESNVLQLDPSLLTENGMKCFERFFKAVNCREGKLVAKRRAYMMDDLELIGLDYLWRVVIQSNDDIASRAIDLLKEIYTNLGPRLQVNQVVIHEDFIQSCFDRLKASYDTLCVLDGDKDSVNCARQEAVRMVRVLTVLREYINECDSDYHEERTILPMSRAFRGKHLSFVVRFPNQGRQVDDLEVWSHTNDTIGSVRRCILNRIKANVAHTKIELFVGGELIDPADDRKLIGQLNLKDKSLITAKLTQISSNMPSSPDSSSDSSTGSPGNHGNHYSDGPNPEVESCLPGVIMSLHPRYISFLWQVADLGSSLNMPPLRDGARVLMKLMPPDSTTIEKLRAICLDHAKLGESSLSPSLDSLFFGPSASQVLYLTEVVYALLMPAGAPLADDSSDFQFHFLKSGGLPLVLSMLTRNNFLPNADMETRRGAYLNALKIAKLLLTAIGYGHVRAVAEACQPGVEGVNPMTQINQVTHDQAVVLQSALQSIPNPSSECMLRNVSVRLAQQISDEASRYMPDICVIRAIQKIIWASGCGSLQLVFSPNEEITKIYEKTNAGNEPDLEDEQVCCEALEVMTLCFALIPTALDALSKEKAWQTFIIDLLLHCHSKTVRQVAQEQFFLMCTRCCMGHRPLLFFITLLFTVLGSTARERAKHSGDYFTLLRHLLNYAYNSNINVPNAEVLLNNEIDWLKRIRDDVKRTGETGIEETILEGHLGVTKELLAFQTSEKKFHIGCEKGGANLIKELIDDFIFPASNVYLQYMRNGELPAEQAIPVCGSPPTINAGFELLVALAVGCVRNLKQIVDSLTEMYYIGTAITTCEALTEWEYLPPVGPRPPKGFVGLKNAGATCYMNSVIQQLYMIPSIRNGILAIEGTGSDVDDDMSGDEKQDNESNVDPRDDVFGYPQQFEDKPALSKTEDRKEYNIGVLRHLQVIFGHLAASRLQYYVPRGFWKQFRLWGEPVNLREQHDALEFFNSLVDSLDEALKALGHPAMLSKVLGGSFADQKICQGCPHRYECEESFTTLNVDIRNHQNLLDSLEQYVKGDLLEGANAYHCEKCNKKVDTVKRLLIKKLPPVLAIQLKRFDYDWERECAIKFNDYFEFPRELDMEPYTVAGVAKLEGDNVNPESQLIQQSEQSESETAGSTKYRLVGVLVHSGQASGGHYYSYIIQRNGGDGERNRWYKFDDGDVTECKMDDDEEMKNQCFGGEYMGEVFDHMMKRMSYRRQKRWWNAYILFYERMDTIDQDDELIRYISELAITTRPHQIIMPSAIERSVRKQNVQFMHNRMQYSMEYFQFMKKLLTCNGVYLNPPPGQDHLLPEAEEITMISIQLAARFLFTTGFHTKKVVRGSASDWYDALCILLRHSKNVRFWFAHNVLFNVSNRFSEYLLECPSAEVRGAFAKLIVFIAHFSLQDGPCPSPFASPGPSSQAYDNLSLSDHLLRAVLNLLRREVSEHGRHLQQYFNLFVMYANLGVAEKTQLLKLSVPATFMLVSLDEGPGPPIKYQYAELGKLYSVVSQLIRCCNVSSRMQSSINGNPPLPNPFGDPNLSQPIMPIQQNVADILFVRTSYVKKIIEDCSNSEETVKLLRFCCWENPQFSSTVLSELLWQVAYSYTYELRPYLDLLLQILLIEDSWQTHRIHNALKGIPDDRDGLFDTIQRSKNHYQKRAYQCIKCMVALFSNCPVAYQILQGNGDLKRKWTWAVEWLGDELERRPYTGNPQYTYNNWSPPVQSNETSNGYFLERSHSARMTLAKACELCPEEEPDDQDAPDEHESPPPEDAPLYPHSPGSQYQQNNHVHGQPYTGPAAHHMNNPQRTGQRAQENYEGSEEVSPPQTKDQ
In short: as §1

[10] = molecular target: UniProt O00487
UniProt O00487, sequence (O00487 whole entry): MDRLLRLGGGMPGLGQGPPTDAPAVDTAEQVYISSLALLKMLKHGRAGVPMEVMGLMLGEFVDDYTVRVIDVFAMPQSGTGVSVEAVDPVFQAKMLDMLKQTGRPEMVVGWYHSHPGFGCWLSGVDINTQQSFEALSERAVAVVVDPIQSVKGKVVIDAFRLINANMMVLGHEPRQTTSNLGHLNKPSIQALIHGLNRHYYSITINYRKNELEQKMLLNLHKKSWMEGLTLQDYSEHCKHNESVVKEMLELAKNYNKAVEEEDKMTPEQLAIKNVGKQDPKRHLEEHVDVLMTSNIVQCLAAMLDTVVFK
In short: as §1

Measured: log2 ratio of Biotin-Ahx-Ub-VS probe labelling

CC(NC(=O)CCl)c1cnn(C2CC2)c1 (stereo not given)
inactive: [1] 0.309 | [2] -0.113 | [3] -0.514 | [4] 0.0173 | [5] -0.392 | [6] 0.76 | [7] -0.323 | [8] -0.373 | [9] -0.227 | [10] -0.0263

Cc1ncsc1CCNC(=O)CCl
inactive: [1] 0.0552 | [2] 0.359 | [3] 0.687 | [4] 0.00776 | [5] 0.325 | [6] 0.227 | [7] 0.0797 | [8] 0.298 | [9] -0.0257 | [10] 0.339

O=C(CCl)N1CCC2(CCC(O)CC2)CC1
inactive: [1] 0.175 | [2] 0.0165 | [3] -0.0514 | [4] -0.0801 | [5] 0.218 | [6] 0.833 | [7] -0.00495 | [8] -0.382 | [9] -0.156 | [10] 0.0439
